Activity calls are given as the source filed them. Cut-off read from the data, not from the text of the source: active = inhibition above about 28%; inactive = the rest.

The nature of the assay: StAR promoter reporter inhibitors, counter-screen for LRH-1 inverse agonist project, cell-based, luminescence, high throughput (AID 651611). Particulars: StAR promoter luciferase reporter counterscreen, at 3.6 µM, stronger effect = higher value. For orientation: The purpose of a counterscreen is to sort out artefacts and off-target activity.
Broadly, the inhibition is the change of the read-out against control, counted positive when it falls. Consider `O=C1C=C(NCc2ccco2)C2(CCCCC2)O1`, for which the inhibition is -2.64% (inactive).
In the case of `Nc1ccccc1Nc1ccncc1[N+](=O)[O-]`, the inhibition is 0.62% (inactive).
`CC(C)C(=O)N1CCN(c2ccccc2NC(=O)c2ccc([N+](=O)[O-])o2)CC1`: the inhibition was 10.9% (inactive).
The figure for `COc1ccc(OCCNC(=O)C2(C)CCN2Cc2ccc3ccccc3c2)cc1` (stereo not given) is 13.6% (inactive); for `O=C(CN1CCN(c2ncccn2)CC1)N1CCCc2c1c(=O)oc1ccc(O)cc21` it is 13% (inactive); for `Cc1ccc(NC(=O)CSc2nc3ncc(Br)cc3[nH]2)cc1C` it is 10.7% (inactive).
Consider `CCOc1ccc(Br)cc1C1=NN(C(C)=O)C(c2ccc([N+](=O)[O-])s2)O1` (stereo not given), for which the inhibition was 17.9% (inactive).
In the case of `COc1ccc(/C=C2/CSC/C(=C/c3ccc(OC)c(OC)c3)C2=O)cc1OC`, the inhibition is -4.62% (inactive).
On to `Oc1cccc(Nc2nc(-c3ccccc3Cl)nc3ccccc23)c1`, for which the inhibition is 9.52% (inactive).
Consider `N#Cc1ccccc1NC(=O)c1ccccc1OCC(=O)Nc1ccc2c(c1)oc1ccccc12`, for which the inhibition was 13.3% (inactive).
Then `Cc1onc(-c2ccccc2Cl)c1-c1nc(-c2ccccn2)no1`, with 17.1% (inactive).
Then `CC1Cc2ccccc2N1C1=CC(=O)CC(C)(C)C1` (stereo not given), with 21.4% (inactive).
Then `CCOc1ccc(NC(=O)Cn2nc(-c3ccccc3Cl)n(CC)c2=S)cc1`, with 1.73% (inactive); and `COc1ccc(OC)c(C2C3=C(COC3=O)Nc3cc4c(cc32)OCO4)c1` (stereo not given), with 57.4% (active); and `O=C(CSc1nc2ccccc2c(=O)n1-c1ccc(Cl)c(Cl)c1)Nc1ccc2c(c1)CCC2`, with -1.82% (inactive).

These data come from PubChem BioAssay.
